Experimental data reported in the supplement of paper PMC10941209.
A number with no mark means an inactive call.

Each molecule was assayed on Toxoplasma gondii RH 2F1 tachyzoites (intracellular in HFF) (assay: parasite survival relative to DMSO control; higher = less antiparasitic activity, active = 20 or less). Settings: 1 µM; 72 h.
Procedure: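 Primary single-dose screen of the MMV Pandemic Response Box at 1 uM against T. gondii RH-2F1 (beta-galactosidase) tachyzoites in HFF cells, 72 h at 37 C. Parasite growth read by CPRG absorbance at 570 nm and normalised to DMSO-treated infected controls (% survival); pyrimethamine was the reference drug. The paper calls at least 80% inhibition a hit.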

First: O=C(O)c1cc(-c2ccc(Br)cc2)nc2ccc(Cl)cc12
Second: O=C(Nc1ccccc1)N(Cc1cc(Br)ccc1O)c1ccc(F)cc1
The parasite survival of the first is higher: 72.8% for the first, 21.3% for the second.

Going from `O=C(Cc1ccccc1F)Nc1nc2ccccc2[nH]1` to `O=C(NCc1ccccc1Cl)c1cnc2ccccc2n1`, the parasite survival rises from 38.1% to 45.6%.

Compared with `CCNC(=O)Nc1cn2c(-c3ncc(CC)cn3)cc(-c3cccnc3)cc2n1`, `CCc1nc2ccccn2c1C(=O)NCc1ccccc1` is higher in parasite survival: 34.6% for the first, 79.5% for the second.

Going from `O=C(O)/C=C/C=C/c1cccc(Oc2cc(Cl)cc(Cl)c2)c1` to `N#Cc1cc([N+](=O)[O-])ccc1Oc1ccccc1Cl`, the parasite survival rises from 36.2% to 69%.

First: CCC[C@H](NC(=O)[C@@H]1[C@H]2CCC[C@H]2CN1C(=O)[C@@H](NC(=O)[C@@H](NC(=O)c1cnccn1)C1CCCCC1)C(C)(C)C)C(=O)C(=O)NC1CC1
Second: C=C(C)[C@@H]1CC[C@]2(C(=O)O)CC[C@]3(C)[C@H](CC[C@@H]4[C@@]5(C)CC[C@H](O)C(C)(C)[C@@H]5CC[C@]43C)[C@@H]12
The parasite survival of the first is higher: 46.8% for the first, 46.6% for the second.

Compared with `O=[N+]([O-])c1cn2c(n1)OC[C@@H](OCc1ccc(OC(F)(F)F)cc1)C2`, `CCc1nc2ccc(Cl)cn2c1C(=O)NCc1ccc(N2CCC(c3ccc(OC(F)(F)F)cc3)CC2)cc1` is lower in parasite survival: 45.2% for the first, 28.9% for the second.

First: C[C@H](Cn1cnc2c(N)ncnc21)OCP(=O)(O)O
Second: O=C(O)c1ccccc1Sc1ncnc2sc3c(c12)CCC3
The parasite survival of the first is higher: 76.3% for the first, 44.2% for the second.

Going from `NC(=O)c1cnccn1` to `Nc1cnn(C2OC(CO)C(O)C2O)c(=O)n1` (stereo not given), the parasite survival rises from 52.5% to 76.2%.

First: Cc1cc(CCCOc2c(C)cc(-c3noc(C(F)(F)F)n3)cc2C)on1
Second: CCc1cc(CCCOc2c(C)cc(-c3noc(C(F)(F)F)n3)cc2C)on1
The parasite survival of the first is higher: 67.2% for the first, 55.4% for the second.

Compared with `Cc1cccc(CC(=O)N[C@H]2CCOC2=O)c1`, `CC(=O)NC[C@H]1CN(c2ccc(N3CCSCC3)c(F)c2)C(=O)O1` is higher in parasite survival: 38.3% for the first, 44% for the second.

First: CC1(C)CC(NC(=O)C(=O)Nc2ccc(Cl)cc2)CC(C)(C)N1
Second: Cc1ccccc1NC(=O)Nc1cccc([N+](=O)[O-])c1
The parasite survival of the first is higher: 69.9% for the first, 24.2% for the second.

Compared with `O=C(Nc1ccc(N2CCN(C(=O)c3ccccc3)CC2)cc1)c1ccc2c(c1)OCO2`, `C(=C\c1nc2ccccc2[nH]1)/c1ccc2c(c1)OCO2` is lower in parasite survival: 46.9% for the first, 22.1% for the second.

Compared with `CN(Cc1ccc(C(C)(C)C)cc1)Cc1cccc2ccccc12`, `COc1ccc(CNC(=O)C2CCN([C@H](C)c3cccc4ccccc34)CC2)cc1` is higher in parasite survival: 37.9% for the first, 52% for the second.

Compared with `O=S(=O)(NCB(O)O)c1cc2c(Cl)ccc(Cl)c2s1`, `CC[C@@]1(O)C(=O)OCc2c1cc1n(c2=O)Cc2cc3c([N+](=O)[O-])cccc3nc2-1` is higher in parasite survival: 54.4% for the first, 57.5% for the second.

Going from `COc1cc(C(C)(C)CCCC(C)C)cc(OC)c1OC` to `COc1ccc(COc2cc3oc(=O)c4cc(C(C)O)ccc4c3cc2OC)cc1` (stereo not given), the parasite survival rises from 36.9% to 57%.

Going from `O=S(=O)(Nc1cccc2cccnc12)c1ccccc1` to `Cc1[nH]c2ccccc2c1CC(=O)N[C@@H](Cc1ccccc1)C(=O)N(C)c1ccccc1`, the parasite survival rises from 24.5% to 83.1%.

First: O=[N+]([O-])/C(Br)=C/c1ccc(Br)o1
Second: CCCCCCC1c2ccc(O)cc2Oc2cc(O)ccc21
The parasite survival of the first is higher: 26.6% for the first, 25.2% for the second.

For `CCC[C@@H]1C[C@@H](C(=O)N[C@@H]([C@H]2O[C@H](SC)[C@H](O)[C@@H](O)[C@H]2O)[C@H](C)Cl)N(C)C1`, the parasite survival was 16.1% (active).
`C[C@@H](NC(=O)c1cccc(-c2cnc(-c3cc4ccccc4cn3)[nH]2)c1)c1ccc(F)cc1` was tested, and the parasite survival was 11.6% (active).
With `C[Si]1(C)CCN(Cc2cc(-c3ccc(Cl)cc3)n(-c3ccc(Cl)cc3)n2)CC1` the parasite survival was 13.7% (active).
For `CCOC(=O)Nc1cc(NC(C)CC(C)CN(CC)CC)c2nc(-c3ccccc3)c(-c3ccccc3)nc2n1` (stereo not given), the parasite survival was 7.01% (active).
With `COc1nc2ccc(Br)cc2cc1[C@@H](c1ccccc1)[C@@](O)(CCN(C)C)c1cccc2ccccc12` the parasite survival was 14% (active).
`CC[C@H](NC(=O)[C@H](C)NC)C(=O)N1C[C@@H](O)C[C@H]1Cc1c(-c2[nH]c3cc(F)ccc3c2C[C@@H]2C[C@H](O)CN2C(=O)[C@H](CC)NC(=O)[C@H](C)NC)[nH]c2cc(F)ccc12` was tested, and the parasite survival was 8.15% (active).
